MCF10A rerep – inducers of DNA re-replication in MCF 10A breast cells. MCF 10A DNA re-replication, Hoechst nuclear intensity, 48 h. Potency, µM (doses to about 46.1 µM), without a hit: at the highest dose activity, positive = re-replication, actives largely listed as activators. 350,000 tested, 2.9% active; further: % of control where 0% means no effect; nearly all actives have a fitted effect of over 50% in size
HT1080 IDH1KD tx – toxicity to HT-1080 IDH1 knockdown cells (counter line). HT-1080 IDH1 knockdown viability, ATP luminescence, 48 h. Potency, µM (top dose mostly 46.1 µM), for inactives: top-dose activity, negative = toxicity, most hits filed as cytotoxic. 360,000 tested, 2% active;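 further: 0% = DMSO wells and -100% = cell-free medium wells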
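In this qHTS, HT-1080 cells depleted of IDH1 are exposed for 48 h at 37 °C to compound titrations. Toxicity is scored from CellTiter-Glo luminescence, with DMSO as full viability and medium alone as none.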
KB-V1 cytotox – kills drug-selected multidrug resistant KB-V1 cells. KB-V1 MDR cells viability, CellTiter-Glo, 72 h. Potency, µM (titrated, usually from 46.1 µM), hits mostly cytotoxic. 400,000 tested, 3.4% active; further: on the % scale 0 is the no-effect control and ±100 the full control effect; nearly all actives have a fitted effect of over 60% in size
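KB-V1 MDR subline cells in DMEM (phenol-red free, 10% FBS) exposed to compounds in qHTS concentration series for 72 h at 37 degrees C. Viability read by CellTiter-Glo luminescence; concentration-effect curves fitted after normalization and correction.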
KB-3-1 tox – kills parental KB-3-1 adenocarcinoma cells; 400,000 tested, 1.4% active; Potency, µM (top dose mostly 46.1 µM), usual class: cytotoxic; KB-3-1 viability, CellTiter-Glo ATP luminescence, 72 h; AID 1347075; further: on the % scale 0 is the no-effect control and ±100 the full control effect; nearly all actives have a fitted effect of over 60% in size
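Multi-concentration cytotoxicity screen in KB-3-1 cells grown in DMEM lacking phenol red with 10% FBS. After 72 h at 37 °C with compound, ATP-dependent luminescence was recorded.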
HT1080-NT tox – kills 2HG-producing HT-1080-NT fibrosarcoma cells. HT-1080-NT fibrosarcoma viability, CellTiter-Glo ATP luminescence, 48 h. Potency, µM (top dose mostly 46.1 µM), without a hit: at the top dose activity, negative = less viability, most hits filed as cytotoxic. 360,000 tested, 1.6% active;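 further: NT is the 2HG producing partner of a matched IDH1 knockdown line; 0% = DMSO-treated cells and -100% = media-only wells without cells; nearly all actives have a fitted effect of over 55% in size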
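Viability of the 2HG-overproducing fibrosarcoma line after 48 hours of compound exposure at 37 degrees C was determined by luminescence with CellTiter-Glo, and concentration-effect curves were then fitted and categorized.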
SW480 rerep – induces DNA re-replication in SW480 colon adenocarcinoma cells | 340,000 tested, 1.8% active | Potency, µM (highest dose often 46.1 µM), without a hit: top-dose re-replication activation, actives largely listed as activators | SW480 DNA re-replication, Hoechst DNA content imaging, 48 h; further: % of control where 0% means no effect; nearly all actives have a fitted effect of over 55% in size
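Per well, 250 cells were exposed to pinned compound for 48 hr. Nuclear DNA was visualised with Hoechst (40 min, 37 C) and total object intensity recorded by fluorescence scanning.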
* = called active by the depositor; i = inactive; ? = inconclusive; . = not tested or not shown; [ ] = dose if it differs, or a comment. Compounds with a hit are over-represented: about 8% of the library has one in this group of screens. The call rests on the fitted dose curve; in most records, active means well fitted curve in the direction sought with a large enough effect; inconclusive means small, poorly fitted or top-dose-only effect, or another doubt; inactive means no such curve, though single readings can be large; an effect the other way counts as inactive or inconclusive. Potency means the concentration at half of the fitted maximal effect.

SMILES | MCF10A rerep | HT1080 IDH1KD tx | KB-V1 cytotox | KB-3-1 tox | HT1080-NT tox | SW480 rerep
Fc1ccc(CN2CCN(C(=S)NCCc3ccccc3)CC2)c(Cl)c1 | 23% | -27% | 21µM* | ? | -19% | 2%
CC(C)c1c(C(=O)N/N=C/c2ccccc2OCc2c(F)cccc2Cl)nnn1-c1nonc1N | ? | ? | 16µM* | i | -20% | 9.2µM*
CC(C)=CCn1c2ccc(NC(=O)Nc3cccnc3)cc2c(=O)n1C | . | 10% | i | i | ? | .
Cc1nc(-c2ccc(F)cc2)c(CC(=O)N(C)CC(=O)Nc2ccc(Cl)c(C(F)(F)F)c2)s1 | ? | 16µM* | i | i | ? | ?
CC(=O)Nc1ccc(S(=O)(=O)N2CCN(CC(O)COc3ccc4ccccc4c3)CC2)cc1 (configuration not stated) | -6% | ? | ? | i | 0.71µM* | 5%
COCCN(C(=O)c1csnn1)C(C(=O)NC1CCCCC1)c1cccs1 (configuration not stated) | -3% | -1% | i | i | 4% | -5%
CCN(CC)C(=O)c1sc2nc(-c3ccc(OC)cc3)cn2c1C | 0% | 1% | 3.7µM* | i | -1% | -1%
C=CC[C@@H](CC(=O)N(CCO)Cc1ccccc1)C(=O)N[C@@H](COC(=O)[C@@H](CC=C)CC(=O)OC(C)(C)C)Cc1c[nH]c2ccccc12 | ? | ? | i | ? | ? | 3%
CCc1ccc(Nc2nnc(SCC(=O)N(C)CC(=O)Nc3ccccc3CC)s2)cc1 | ? | 9% | ? | i | 16% | 6%
CC(=O)c1ccc(NS(=O)(=O)c2ccc(C)cc2)cc1 | ? | -2% | i | i | -6% | -4%
CC(=O)c1c2c3c(c(Br)ccc3n(C)c1=O)C(=O)c1ccccc1-2 | 15% | 15% | ? | i | 20% | -1%
Cc1[nH]nc(-c2ccc(OCc3cnn(-c4ccccc4)c3)cc2O)c1Oc1ccc(F)cc1 | ? | ? | i | ? | ? | 12%
CN1CCN(c2ccc(-c3cc(NC=O)c4ncc(-c5ccc(F)cc5)n4c3)cc2)CC1 | . | ? | i | ? | ? | .
O=C(NCC1CCCO1)c1ccccc1NS(=O)(=O)c1cccc([N+](=O)[O-])c1 (configuration not stated) | -1% | -6% | i | i | -7% | 2%
Clc1ccc(-n2cccc2)cn1 | -6% | 5% | i | i | 0% | -1%
Cc1nn(Cc2ccccc2)c(Cl)c1C(=O)NCc1ccc(C)n1C | -1% | 1% | 15µM* | i | 2% | 0%
CC(=O)c1c(O)cc(O)c(C(C)=O)c1O | 20% | 18µM* | i | i | 13µM* | ?
CC(NC(=O)CSc1nc(C2CC2)n(-c2ccccc2)n1)c1ccco1 (configuration not stated) | 6% | 3% | 13µM* | i | 0% | -3%
COc1ccc(C[C@H]2CN3C(=NC[C@@H]3Cc3ccccc3)N2CCNC(=O)CCC2CCCCC2)cc1 | ? | ? | 16µM* | ? | ? | ?
O=C(c1ccco1)N(Cc1cccnc1)C(c1ccccc1)c1nc2ccccc2[nH]1 (configuration not stated) | . | 1% | i | i | -2% | .
CN(C)/C=C1\C(=O)N(c2ccc([N+](=O)[O-])cc2)N=C1c1ccccc1 | 3% | ? | i | i | ? | -3%
N#C/C(=C\c1c(Oc2ccc(Cl)cc2)nc2ccccn2c1=O)C(=O)NC1CCS(=O)(=O)C1 (configuration not stated) | 5.2µM* | ? | i | ? | -13% | ?
CCOCCCn1c(=NC(=O)c2cccnc2)c(C(=O)OCC)cc2c(=O)n3ccccc3nc21 | ? | 9% | ? | ? | 6% | ?
COc1ccc2c(Cn3cnc4cc([N+](=O)[O-])ccc4c3=O)cc(=O)oc2c1 | 9.2µM* | 2.6µM* | 4.6µM* | 4.6µM* | 3.7µM* | 5.8µM*
Cc1ccc(N(CC(=O)NCC(O)c2ccccc2)S(=O)(=O)c2ccc(C)cc2)cc1 (configuration not stated) | 10% | -5% | i | i | -14% | 4%
SMILES | MCF10A rerep | HT1080 IDH1KD tx | KB-V1 cytotox | KB-3-1 tox | HT1080-NT tox | SW480 rerep
COc1ccc(C(CC(=O)c2ccc(C)cc2)C(C#N)C#N)cc1OC (configuration not stated) | 21µM* | 23µM* | ? | ? | 21µM* | ?
COc1ccc(-c2noc(CSc3nnc(-c4ccncc4)n3-c3ccc(C)cc3)n2)cc1 | . | . | i | i | . | .
O=S(=O)(Nc1cccc(-c2ccc3nncn3n2)c1)c1ccccc1F | 21% | 1% | i | i | -1% | -2%
CC1CCN(C2(O)C(=O)Nc3ccc([N+](=O)[O-])cc32)CC1 (configuration not stated) | -2% | -4% | i | i | -1% | 1%
CCOc1ccccc1N1CC(C(=O)NCCC2=CCCCC2)CC1=O (configuration not stated) | -9% | -3% | i | i | 0% | -63%
CCCC[n+]1c(C)ccc2ccccc21 | . | . | i | ? | . | .
Cc1cc(C)c2c(N)c(-c3nc4ccccc4[nH]3)sc2n1 | ? | -6% | i | i | -21% | 27%[9.22 µM]
O=C(NC(=S)Nc1nc(-c2ccc(Br)cc2)cs1)c1ccco1 | 47% | 7% | ? | i | 14% | -4%
Cc1ccc(C(=O)Nc2cccc(C(=O)NCc3ccccc3)c2)o1 | ? | . | i | ? | . | ?
COc1ccc2ccccc2c1/C=N\NC(=O)c1cccnc1 | 18µM* | -15% | i | i | -2% | 3.7µM*
CCN1/C(=C/c2cc[n+](C)cc2)C=Cc2cc(C)ccc21 | 3% | ? | i | 2.9µM* | -5% | -8%
CCOC(=O)C1=C(CC)OC(N)=C(C#N)C1c1cccs1 (configuration not stated) | -1% | 22µM* | i | i | ? | -1%
CCC1CCCCN1C(=O)COC(=O)CSc1ccc(C(N)=O)cc1[N+](=O)[O-] (configuration not stated) | -6% | 10% | i | i | 1% | -5%
Nc1nonc1-n1nnc(C(=O)N/N=C/c2cccc(Cl)c2Cl)c1CN1CCCC1 | ? | 2% | i | i | 0% | 21µM*
CCN1CCN(c2ccc(N3CCN(S(=O)(=O)c4cccc([N+](=O)[O-])c4)CC3)nn2)CC1 | . | 7% | i | i | 6% | .
COc1cc(/C=C2\SC(=O)NC2=O)ccc1Oc1ccc([N+](=O)[O-])cc1[N+](=O)[O-] | 21µM* | ? | i | i | -27% | 21%
CCn1cc(Cl)c(C(=O)N2N=C(c3ccc4ccccc4c3)CC2c2ccccc2O)n1 (configuration not stated) | 29% | ? | ? | 21µM* | ? | ?
C=CCn1cnc2c(c1=O)c1nc3ccccc3nc1n2/N=C/c1ccccn1 | 5% | 0% | ? | i | 8% | 8%

Screens from PubChem BioAssay.
